Experimental findings from ChEMBL document CHEMBL3988442, “University of Dundee, Small-Polar-MMV Screening Library” (2021) are described below.

The test system of one experiment is Trypanosoma cruzi. The experiment can be described thus: Trypanosoma cruzi phosphomannomutase and mannose-1-phosphate guanylyltransferase assay. It is filed as functional. Further details: scale not given: direction of the effect not stated beside the values. The conditions noted are these: 10 µM.
`COCCc1ncc(CN2CCC(Oc3ccccc3C)CC2)cn1`: the Percent Effect stood at 1.58%.

Take `COCCCN1CC2(CCCCN2C(=O)c2ccsc2)CC1=O` (stereo not given): the Percent Effect was 2.44%.

With `CCc1nc(C2CCCN2CCn2cncn2)no1` (stereo not given), the Percent Effect was -0.187%.

As to `O=C(NCCOc1ccc(Cl)cc1)N1CCS(=O)(=O)CC1`, the Percent Effect was 6.1%.

Regarding `COC(=O)CC(c1ccccc1)c1oc(C)cc(=O)c1O` (stereo not given), the Percent Effect was -5.33%.

As for `COc1ncccc1CNC(=O)c1cccc(C)n1`, the Percent Effect came out at 6.1%.

For `CC(C)CN(Cc1nc2c(cnn2C)c(=O)[nH]1)C(C)C`, the Percent Effect is 5.92%.

Turning to `CC(C)C(=O)N1CCC2(CCCN(CCOc3ccccc3)C2)C1` (stereo not given), the Percent Effect was -3%.

Regarding `Cc1ccc(-c2nc(CCNC(=O)NC3CCN(C)CC3)co2)cc1`, the Percent Effect is 1.81%.

As for `COc1ccc(CNCc2ccnc(N3CCCCC3)c2)cc1OC`, the Percent Effect worked out at 4.22%.

With `COc1ccc(CC(=O)N2C[C@@H]3COC[C@]3(CN(C)C)C2)cc1`, the Percent Effect was 3.8%.

For the compound `CC(=O)N1N=C(c2ccccc2)OC1C(=O)NCCc1cccc(Cl)c1` (stereo not given), the Percent Effect was -2.56%.

Take `Cc1cnn(CC2CN(CC(=O)N(C)Cc3cccs3)CCO2)c1` (stereo not given): the Percent Effect was -5.82%.

As for `O=C(CC1CCCC1)N1C[C@@H]2CCN(c3cccnc3)C[C@@H]2C1`, the Percent Effect is -3.94%.

Consider `COc1ccc(CN2CCC3(CC(Nc4ccncn4)C3)C2)c(OC)c1` (stereo not given), for which the Percent Effect was -2.76%.

Regarding `Cc1nn(C)c(N(C)C)c1CNCCNS(C)(=O)=O`, the Percent Effect was found to be 5.54%.

Regarding `Cc1cc(-c2nn(C)c(Cl)c2CN2Cc3ccccc3C(O)C2)no1` (stereo not given), the Percent Effect stood at 11.2%.

Turning to `CCc1nnc(CN2CCCC(c3cc(C(F)(F)F)[nH]n3)C2)o1` (stereo not given), the Percent Effect is -4.22%.

With `CC[C@@H]1N(Cc2ccsc2)CCC[C@]12CCC(=O)N2CCOC`, the Percent Effect was -3.19%.

Consider `CC(c1nc(C2CC2)no1)N1CCN(Cc2ccsc2)CC1` (stereo not given), for which the Percent Effect turned out to be 1.97%.

Turning to `COc1cccc(OC)c1C(=O)N1CCN(c2ccccc2F)CC1`, the Percent Effect was -4.34%.

With `O=C(NCC1CC1)C1=NOC2(CCN(S(=O)(=O)c3cccs3)C2)C1` (stereo not given), the Percent Effect is -1.85%.

`Cc1ncc(S(C)(=O)=O)c(C2CCCNC2)n1` (stereo not given): the Percent Effect is -2.81%.

Regarding `O=C(NCCc1cccnc1)N1CCCC1c1ccsc1` (stereo not given), the Percent Effect amounted to 5.73%.

With `CNC(=O)[C@@H]1C[C@H]2CN(Cc3ccco3)C[C@H]2N1C`, the Percent Effect is -3.19%.

For `Cc1ccc(Oc2ccc(NC(=O)NCC3CCOC3)cn2)cc1C` (stereo not given), the Percent Effect is 7.98%.

In the case of `O=C(Cc1n[nH]c2ccccc12)N1CCC(Nc2cccnn2)CC1`, the Percent Effect came out at 3.36%.

On to `Cc1cc(C2CCCN(C(=O)c3c(C)nn4cccnc34)C2)n[nH]1` (stereo not given), for which the Percent Effect is -2.21%.

Consider `CC(C)c1nc(C2CCCN2CC(=O)Nc2nncs2)no1` (stereo not given), for which the Percent Effect amounted to 0.402%.

Take `CCn1ccnc1CN1CCN(CC(O)c2ccccc2)CC1` (stereo not given): the Percent Effect is -4.79%.

Turning to `CO[C@@H]1CCN(C(=O)c2ccccn2)[C@H]1Cc1ccccc1`, the Percent Effect worked out at 1.5%.

Turning to `Cc1noc(C(C)C)c1C(=O)NCCN1CCCCCC1=O`, the Percent Effect was found to be 1.68%.

In the case of `Cc1noc(C)c1CC(=O)OCC(=O)N1CCc2sccc2C1`, the Percent Effect was determined as 0.201%.

As for `COCc1nc(C(=O)N2CCCC(n3cccn3)C2)cs1` (stereo not given), the Percent Effect was -4.29%.

For the compound `COCCN1CCCN(C(=O)NC(C)Cn2ccnc2)CC1` (stereo not given), the Percent Effect is 0.56%.

On to `CC(C)(C)n1ncc2c1NC(=O)CC2c1ccsc1` (stereo not given), for which the Percent Effect was -7.47%.

In the case of `O=C(NCCO)c1ccn(-c2ccc3ccccn23)n1`, the Percent Effect was 3.99%.

Consider `COc1ncccc1CNC(=O)c1cccnc1O`, for which the Percent Effect was 5.35%.

On to `CCc1cc(O)nc(C2CCCN2C(=O)c2cc(C)no2)n1` (stereo not given), for which the Percent Effect is -2.76%.

For `O=C(NC[C@]1(O)CN(Cc2ccccc2F)C[C@H]1O)c1ccccn1`, the Percent Effect was -2.37%.

Another experiment deals with T1, Arginase-2, mitochondrial (Homo sapiens) (UniProt P78540).
T1 sequence (whole entry): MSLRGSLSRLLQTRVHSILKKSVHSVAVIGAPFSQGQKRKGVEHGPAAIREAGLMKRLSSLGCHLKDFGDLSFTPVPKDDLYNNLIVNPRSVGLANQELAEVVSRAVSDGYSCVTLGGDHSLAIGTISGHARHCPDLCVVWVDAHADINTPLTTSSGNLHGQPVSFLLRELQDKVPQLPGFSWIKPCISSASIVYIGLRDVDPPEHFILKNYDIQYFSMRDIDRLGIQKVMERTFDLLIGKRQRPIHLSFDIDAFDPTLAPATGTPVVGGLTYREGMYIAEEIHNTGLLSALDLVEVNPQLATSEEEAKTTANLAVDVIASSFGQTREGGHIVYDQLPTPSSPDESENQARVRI
The experiment can be described thus: in vitro enzyme assay to detect the production of urea directly proportional to the activity of Arginase II. More on the design: scale not given: in the data most compounds retested in dose-response had high values. The conditions noted are these: 33.3 µM. The experiment is classed as functional.
For the compound `COCCc1ncc(CN2CCC(Oc3ccccc3C)CC2)cn1`, the Percent Effect is -0.443%.

Consider `COCCCN1CC2(CCCCN2C(=O)c2ccsc2)CC1=O` (stereo not given), for which the Percent Effect is 1.83%.

For the compound `CCc1nc(C2CCCN2CCn2cncn2)no1` (stereo not given), the Percent Effect turned out to be 3.07%.

As to `O=C(NCCOc1ccc(Cl)cc1)N1CCS(=O)(=O)CC1`, the Percent Effect is -1.23%.

Regarding `COC(=O)CC(c1ccccc1)c1oc(C)cc(=O)c1O` (stereo not given), the Percent Effect is -1.75%.

Take `COc1ncccc1CNC(=O)c1cccc(C)n1`: the Percent Effect is -5.74%.

Consider `CC(C)CN(Cc1nc2c(cnn2C)c(=O)[nH]1)C(C)C`, for which the Percent Effect worked out at 7.38%.

As for `CC(C)C(=O)N1CCC2(CCCN(CCOc3ccccc3)C2)C1` (stereo not given), the Percent Effect was determined as 1.83%.

Take `Cc1ccc(-c2nc(CCNC(=O)NC3CCN(C)CC3)co2)cc1`: the Percent Effect was -4.88%.

For `COc1ccc(CNCc2ccnc(N3CCCCC3)c2)cc1OC`, the Percent Effect was 2.87%.

On to `COc1ccc(CC(=O)N2C[C@@H]3COC[C@]3(CN(C)C)C2)cc1`, for which the Percent Effect is -6.07%.

For the compound `CC(=O)N1N=C(c2ccccc2)OC1C(=O)NCCc1cccc(Cl)c1` (stereo not given), the Percent Effect is 2.65%.

On to `Cc1cnn(CC2CN(CC(=O)N(C)Cc3cccs3)CCO2)c1` (stereo not given), for which the Percent Effect stood at 9.31%.

`O=C(CC1CCCC1)N1C[C@@H]2CCN(c3cccnc3)C[C@@H]2C1`: the Percent Effect amounted to 2.28%.

In the case of `COc1ccc(CN2CCC3(CC(Nc4ccncn4)C3)C2)c(OC)c1` (stereo not given), the Percent Effect was -3.54%.

As for `Cc1nn(C)c(N(C)C)c1CNCCNS(C)(=O)=O`, the Percent Effect is 5.74%.

As to `Cc1cc(-c2nn(C)c(Cl)c2CN2Cc3ccccc3C(O)C2)no1` (stereo not given), the Percent Effect is 20.6%.

For the compound `CCc1nnc(CN2CCCC(c3cc(C(F)(F)F)[nH]n3)C2)o1` (stereo not given), the Percent Effect was determined as 3.1%.

For `CC[C@@H]1N(Cc2ccsc2)CCC[C@]12CCC(=O)N2CCOC`, the Percent Effect was determined as 4.11%.

Consider `CC(c1nc(C2CC2)no1)N1CCN(Cc2ccsc2)CC1` (stereo not given), for which the Percent Effect is -1.64%.

For `COc1cccc(OC)c1C(=O)N1CCN(c2ccccc2F)CC1`, the Percent Effect is -6.2%.

For `O=C(NCC1CC1)C1=NOC2(CCN(S(=O)(=O)c3cccs3)C2)C1` (stereo not given), the Percent Effect is -3.64%.

As for `Cc1ncc(S(C)(=O)=O)c(C2CCCNC2)n1` (stereo not given), the Percent Effect stood at 1.75%.

`O=C(NCCc1cccnc1)N1CCCC1c1ccsc1` (stereo not given): the Percent Effect worked out at 3.69%.

On to `CNC(=O)[C@@H]1C[C@H]2CN(Cc3ccco3)C[C@H]2N1C`, for which the Percent Effect is 4.11%.

As for `Cc1ccc(Oc2ccc(NC(=O)NCC3CCOC3)cn2)cc1C` (stereo not given), the Percent Effect came out at 6.97%.

As for `O=C(Cc1n[nH]c2ccccc12)N1CCC(Nc2cccnn2)CC1`, the Percent Effect was -7.58%.

In the case of `Cc1cc(C2CCCN(C(=O)c3c(C)nn4cccnc34)C2)n[nH]1` (stereo not given), the Percent Effect turned out to be 0.444%.

`CC(C)c1nc(C2CCCN2CC(=O)Nc2nncs2)no1` (stereo not given): the Percent Effect was -1.33%.

In the case of `CCn1ccnc1CN1CCN(CC(O)c2ccccc2)CC1` (stereo not given), the Percent Effect is 4.51%.

On to `CO[C@@H]1CCN(C(=O)c2ccccn2)[C@H]1Cc1ccccc1`, for which the Percent Effect is -0.457%.

As to `Cc1noc(C(C)C)c1C(=O)NCCN1CCCCCC1=O`, the Percent Effect was determined as 1.02%.

On to `Cc1noc(C)c1CC(=O)OCC(=O)N1CCc2sccc2C1`, for which the Percent Effect is -3.99%.

Take `COCc1nc(C(=O)N2CCCC(n3cccn3)C2)cs1` (stereo not given): the Percent Effect amounted to 2.25%.

On to `COCCN1CCCN(C(=O)NC(C)Cn2ccnc2)CC1` (stereo not given), for which the Percent Effect was -4.71%.

For the compound `CC(C)(C)n1ncc2c1NC(=O)CC2c1ccsc1` (stereo not given), the Percent Effect came to 5.94%.

In the case of `O=C(NCCO)c1ccn(-c2ccc3ccccn23)n1`, the Percent Effect is -8.5%.

Consider `COc1ncccc1CNC(=O)c1cccnc1O`, for which the Percent Effect was 1.23%.

With `CCc1cc(O)nc(C2CCCN2C(=O)c2cc(C)no2)n1` (stereo not given), the Percent Effect was -2.65%.

For `O=C(NC[C@]1(O)CN(Cc2ccccc2F)C[C@H]1O)c1ccccn1`, the Percent Effect was found to be 1.33%.
